What all share (assay): NCI-60 one-dose screen, 48 h (100 = growth as untreated, 0 = no growth, -100 = all killed)
For one assay, the system named is HCT-15 colon. The settings on record: 10 µM unless noted.
A further assay deals with SNB-75 CNS. The settings on record: 10 µM unless noted.
The next assay relates to SNB-19 CNS. The conditions noted are these: 10 µM unless noted.
Another assay concerns U251 CNS. The conditions noted are these: 10 µM unless noted.
A further assay has as its system PC-3 prostate. The conditions noted are these: 10 µM unless noted.
The next assay relates to SK-MEL-5 melanoma. The settings on record: 10 µM unless noted.
The subject of a further assay is UACC-62 melanoma. The conditions noted are these: 10 µM unless noted.
In another assay the test system is LOX IMVI melanoma. The settings on record: 10 µM.
Another assay deals with SK-MEL-28 melanoma. The conditions noted are these: 10 µM unless noted.

Compounds without any hit were thinned out: in the full panel of roughly 83,000, 20% have a hit.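 Step 1: grow cells in 96-well plates. Step 2: add test compound at a single concentration. Step 3: incubate 48 h. Step 4: record percent growth.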 Unmarked numbers belong to inactive results. Activity calls are given as the source filed them. The calls were made as follows: active = growth percent below 10; inactive = the rest.

In the case of `Cc1cc(C(=O)NN)c(C#N)c(=O)[nH]1`, the growth in the assay with HCT-15 colon is 105%; in the assay with SNB-75 CNS it was 84.6%; with SNB-19 CNS, 95.3%; in the assay on U251 CNS it was 104%; in the assay with PC-3 prostate, 91.1%; with SK-MEL-5 melanoma, 95.7%. The values for the growth with UACC-62 melanoma, in the assay with LOX IMVI melanoma and in the assay with SK-MEL-28 melanoma were 89.8%, 97.7% and 91.8%, respectively.
As to `Cc1ccc(S(=O)(=O)CCCl)cc1`, the growth in the assay on HCT-15 colon was 90.9%; in the assay with SNB-19 CNS, 97.1%; in the assay with U251 CNS it was 101%; with PC-3 prostate, 90.7%; in the assay with SK-MEL-5 melanoma, 114%; in the assay with UACC-62 melanoma, 99.8%. Besides, the results for the growth in the assay with LOX IMVI melanoma and with SK-MEL-28 melanoma were 107% and 115%, respectively.
Take `Nc1ccc2c(c1)Cc1cc(N)c(N)cc1-2`: the growth in the assay on HCT-15 colon was 108%; in the assay with SNB-75 CNS it was 96%; in the assay on SNB-19 CNS, 95.6%; in the assay on U251 CNS, 86%; in the assay with PC-3 prostate it was 96.3%; with SK-MEL-5 melanoma it was 93.4%. Further, the growth with UACC-62 melanoma was 94%; with LOX IMVI melanoma it was 97%; in the assay with SK-MEL-28 melanoma it was 107%.
On to `O=C(NCc1ccco1)Nc1cccc2c(NC(=O)NCc3ccco3)cccc12`, for which the growth in the assay with HCT-15 colon is 99.2% [100 µM]; in the assay on SNB-75 CNS it was 49.7% [100 µM]; in the assay on SNB-19 CNS, 52.6% [100 µM]; in the assay with U251 CNS, 64.8% [100 µM]; in the assay with PC-3 prostate, 42.9% [100 µM]; in the assay with SK-MEL-5 melanoma, 90% [100 µM]. The growth in the assay with UACC-62 melanoma is 96.6% [100 µM]; in the assay with SK-MEL-28 melanoma, 91.3% [100 µM].
`COc1ccc(NNS(=O)(=O)O)cc1`: the growth in the assay with HCT-15 colon was 101%; in the assay with SNB-75 CNS it was 83.2%; with SNB-19 CNS, 98.1%; with U251 CNS, 98%; in the assay on PC-3 prostate, 86.1%; in the assay on SK-MEL-5 melanoma, 102%. For the same compound, the growth with UACC-62 melanoma is 96.7%; in the assay on LOX IMVI melanoma, 99.7%; in the assay with SK-MEL-28 melanoma, 107%.
Take `CC(=O)NCNC(C)=O`: the growth with HCT-15 colon is 101%; in the assay with SNB-75 CNS, 92.4%; in the assay with SNB-19 CNS, 107%; with U251 CNS it was 103%; in the assay on PC-3 prostate, 88.9%; with SK-MEL-5 melanoma, 102%. The growth in the assay with UACC-62 melanoma was 112%; in the assay with LOX IMVI melanoma it was 113%; in the assay on SK-MEL-28 melanoma it was 107%.
As for `O=C1CSc2ccccc2N1`, the growth with HCT-15 colon was 118%; in the assay on SNB-75 CNS, 76.2%; in the assay with SNB-19 CNS it was 96.3%; in the assay on U251 CNS, 96.7%; with PC-3 prostate it was 93.1%; in the assay with SK-MEL-5 melanoma, 109%. Also, the growth with UACC-62 melanoma is 106%; in the assay on LOX IMVI melanoma it was 88%; in the assay on SK-MEL-28 melanoma it was 105%.
`Cn1c(=O)c2[nH]c(CCCCC(=O)O)nc2n(C)c1=O`: the growth in the assay on HCT-15 colon is 107%; with SNB-75 CNS it was 95.3%; with SNB-19 CNS, 114%; in the assay on U251 CNS, 106%; in the assay on PC-3 prostate it was 92.4%; in the assay on SK-MEL-5 melanoma, 108%. The growth is 102% with UACC-62 melanoma, 99.4% with LOX IMVI melanoma and 118% in the assay with SK-MEL-28 melanoma.
For `O=C(c1ccc(Cl)cc1)N1CCCCC1`, the growth was 98.5% with HCT-15 colon; 88.5% in the assay with SNB-75 CNS; 93.7% in the assay on SNB-19 CNS; 94.7% in the assay with U251 CNS; 97.8% with PC-3 prostate; 100% in the assay on SK-MEL-5 melanoma. For the same compound, the values for the growth in the assay on UACC-62 melanoma, in the assay with LOX IMVI melanoma and in the assay on SK-MEL-28 melanoma were 95%, 97.6% and 101%, respectively.
On to `CCC(=O)Oc1ccc2ccccc2c1`, for which the growth was 104% in the assay on HCT-15 colon; 82.4% in the assay on SNB-75 CNS; 97.9% with SNB-19 CNS; 93.9% in the assay with U251 CNS; 77% in the assay on PC-3 prostate; 91.6% with SK-MEL-5 melanoma. In addition, the values for the growth in the assay with UACC-62 melanoma, with LOX IMVI melanoma and in the assay on SK-MEL-28 melanoma were 92.1%, 92.2% and 110%, respectively.
On to `CCCCN(C(=O)CC)c1ccccc1`, for which the growth was 108% in the assay on HCT-15 colon; 89.8% in the assay on SNB-75 CNS; 99.9% in the assay with SNB-19 CNS; 97.6% with U251 CNS; 103% with PC-3 prostate; 100% with SK-MEL-5 melanoma. The values for the growth in the assay with UACC-62 melanoma, with LOX IMVI melanoma and with SK-MEL-28 melanoma were 99.2%, 97.4% and 104%, respectively.
On to `O=C1C=C[C@H](O)[C@@]2(CO)O[C@@H]12`, for which the growth is 104% in the assay with HCT-15 colon; 81% in the assay on SNB-75 CNS; 100% in the assay on SNB-19 CNS; 91.4% in the assay on U251 CNS; 82.3% with PC-3 prostate; 65.8% with UACC-62 melanoma. Further, the growth in the assay with LOX IMVI melanoma is 66.7%; in the assay on SK-MEL-28 melanoma it was 42.1%.
As for `C=C1CC2(OC1=O)C(=O)N(C)c1ccc(I)cc12` (stereo not drawn), the growth with HCT-15 colon is -53.7% (active); with SNB-19 CNS it was 64%; in the assay with U251 CNS it was 2.89% (active); with PC-3 prostate, -76.6% (active); in the assay on SK-MEL-5 melanoma it was -92% (active); with UACC-62 melanoma, -61.2% (active). Besides, the values for the growth in the assay with LOX IMVI melanoma and with SK-MEL-28 melanoma were -65.4% (active) and -93.6% (active), respectively.

For the origin of these results see PubChem BioAssay (NCI).
